# AF4-AF9 inh – inhibitors of AF4 peptide binding to AF9, primary screen, biochemical, AlphaScreen, biotin-AF4 peptide, FLAG-AF9, single point; 350,000 compounds, 0.47% hits; AID 651704, 2012; inhibition, % at 10 µM; Protein AF-9 (Homo sapiens), P42568;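 active = every replicate reaching a set inhibition limit, whatever the replicate mean, cut at about 25% in these data; inconclusive = mean inhibition reaches that limit but some replicates miss it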
# FGF22 binding – binders of human FGF22 protein, primary screen, FGF22 synaptogenesis inhibitor project, biophysical, thermal shift, single point | Fibroblast growth factor 22 (Homo sapiens), Q9HCT0 | 340,000 compounds, 1.5% hits | recombinant FGF22 thermal shift, SYPRO orange fluorescence; percent of sucrose octasulfate shift, DMSO zero | activity (Tm shift, normalised), % at 9.99 µM;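 active = mean Tm shift, scaled 0 neutral to 100 positive control, at about 1.3% or above, every replicate too, limit read from the data; inconclusive = no clear call, values can overlap the other calls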
# ERAP1 inh – human ERAP1 aminopeptidase inhibitors, primary screen, biochemical, single point, plate reader | Endoplasmic reticulum aminopeptidase 1 (Homo sapiens), Q9NZ08 | recombinant ERAP1, Leu-AMC fluorescence, 60 min | inhibition, % at 10.7 µM | 340,000 compounds, 0.15% hits;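 active = mean replicate inhibition of at least 30%, or all replicates individually reaching that 30% level; inactive = mean below 30% and not every replicate reaching it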
# DENV2 CPE rescue – inhibitors of DENV2 cytopathic effect, primary screen, cell-based, plate reader, single concentration; AID 651640, 2012; 350,000 compounds, 1.7% hits; CPE inhibition, % at 9.99 µM; DENV2-infected cells, cytopathic effect rescue; in the data active = CPE inhibition above about 20%, passing the limit was not always enough; inconclusive = no clear call, values can overlap the other calls; tested in BHK-21 cells
# RAD52 inh – RAD52 DNA annealing inhibitors, primary screen, biochemical, FRET, single point, set 2; recombinant RAD52 DNA annealing, FRET fluorescence; DNA repair protein RAD52 homolog (Homo sapiens), P43351; 360,000 compounds, 0.46% hits; inhibition, % at 18.7 µM; AID 651710, 2012;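 active = every replicate showing at least 50% inhibition; inconclusive = mean inhibition at least 50% but not in every replicate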
# Target sequence (P43351 whole entry, looked up): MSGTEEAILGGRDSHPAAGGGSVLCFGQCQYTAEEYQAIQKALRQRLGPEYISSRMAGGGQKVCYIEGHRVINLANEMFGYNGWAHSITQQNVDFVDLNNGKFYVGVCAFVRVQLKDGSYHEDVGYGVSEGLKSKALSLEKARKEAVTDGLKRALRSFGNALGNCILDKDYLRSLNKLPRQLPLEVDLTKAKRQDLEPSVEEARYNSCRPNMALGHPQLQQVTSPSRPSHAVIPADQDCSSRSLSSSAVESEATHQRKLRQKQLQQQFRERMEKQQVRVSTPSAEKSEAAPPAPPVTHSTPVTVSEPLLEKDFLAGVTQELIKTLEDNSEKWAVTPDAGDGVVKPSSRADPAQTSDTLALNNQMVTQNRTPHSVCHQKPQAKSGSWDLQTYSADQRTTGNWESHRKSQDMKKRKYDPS
# DNA binder FP – DNA-binding compounds via dye displacement, dose response, artefact control for RAD52 inhibitor project, biochemical, fluorescence polarization, cherry-pick; AID 652128, 2013; 1,000 compounds, 8% hits; Salmon sperm DNA/acridine orange FP displacement; AC50, µM; shares compounds with RAD52 inh;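 active = fitted half-maximal concentration for signal loss at or below twice the highest dose tested, in every separate run, actives reach about 64 µM in these data; inconclusive = runs disagree, or flat partial signal loss, or poor fit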
# Numbers stand for hits; . = inactive; ? = inconclusive; / = not tested or not shown. Most compounds without a hit are left out; they make up all but 4% or so of the library.
SMILES,AF4-AF9 inh,FGF22 binding,ERAP1 inh,DENV2 CPE rescue,RAD52 inh,DNA binder FP
C[C@H](CO)N1C[C@H](C)[C@H](CN(C)CC2CC2)Oc2ncc(C#CC3(O)CCCC3)cc2C1=O,.,/,.,.,.,/
CCCCCC[N+](C)(C)CC/C=C1/c2ccccc2Sc2ccc(Cl)cc21,.,.,.,.,63,.
CC(C)C(=O)Nc1ccc2c(c1)C(=O)N(C)[C@H]1CC[C@H](CC(=O)NCc3ccccc3)O[C@H]1CO2,.,.,.,.,.,/
CCCC#Cc1cnc2c(c1)C(=O)N([C@@H](C)CO)C[C@@H](C)[C@@H](CN(C)C(=O)CN1CCOCC1)O2,.,/,/,.,.,/
O=C(N1CCCC1)N1CCN(S(=O)(=O)c2ccccc2)CC1,.,.,.,.,.,/
CC(C)NC(=O)N1CCCCN2[C@H](C1)[C@H](c1ccc(C#CC3CC3)cc1)[C@@H]2CO,.,.,.,.,.,/
CCCN1C[C@@H](C)[C@@H](OC)CN(C)C(=O)c2cc(NC(=O)Nc3c(C)noc3C)ccc2OC[C@@H]1C,.,.,.,.,.,/
Cc1ccc(S(=O)(=O)N(C)c2ccc(OCC(=O)Nc3ccc(S(C)(=O)=O)cc3)cc2)cc1,.,.,.,.,.,/
CN(C)CCCNc1nc2cc(-c3cccc(C(F)(F)F)c3)sc2c(=O)n1C,.,.,.,.,66,?
CCCCCCCCCCCCCCCC[N+](C)(C)CC,.,.,77,.,81,?
Cc1ccc(Cn2c(N)nc3ccccc32)cc1,.,.,.,.,.,/
Cn1c2ccccc2c(=O)c2cc(NCCCN3CCOCC3)ccc21,.,.,52,.,70,.
COc1cc(NC(=O)c2ccc(N3CC4CC(C3)c3cccc(=O)n3C4)c(NC(=O)c3ccncc3)c2)cc(OC)c1OC (stereo not drawn),.,.,.,.,85,.
CCCC#Cc1cnc2c(c1)C(=O)N([C@@H](C)CO)C[C@@H](C)[C@H](CN(C)CCC)O2,.,.,.,.,.,/
FC(F)(F)c1cc(CCN2CCNC[C@H]2Cc2cccc3ccccc23)cc(C(F)(F)F)c1,.,.,.,84,60,.
OCCN1CCN(CC/C=C2/c3ccccc3Sc3ccc(C(F)(F)F)cc32)CC1,27.1,.,.,.,58.5,.
CCOC(=O)c1c(CN(C)C)n(C)c2c(O)c(N=NC(N)=O)c3ccc(Br)cc3c12,.,.,.,.,101,.
COc1ccc(CNC(=O)C2CCN(S(=O)(=O)c3ccccc3)CC2)cc1,.,.,.,.,.,/
OC[C@H]1[C@H](c2ccc(-c3ccccc3)cc2)[C@@H]2CN(CCC(F)(F)F)CCCCN12,.,.,.,.,.,/
NC(=NCc1ccc2c(c1)OCO2)NC(=O)c1ccccc1,.,/,.,.,51,.
COc1ccc(NC(=O)N(C)C[C@@H]2OCc3ccccc3-c3c(n(C)c4ccccc34)C(=O)N([C@H](C)CO)C[C@@H]2C)cc1,.,.,.,.,.,/
CC(C)NC(=O)N1CCCCN2[C@H](C1)[C@@H](c1ccc(C#CC3CC3)cc1)[C@@H]2CO,.,.,.,?,.,/
CCN1CCN(Cc2ccc(NC(=O)c3ccc(C)c(NC(=O)c4csc(-c5ccncc5)n4)c3)cc2C(F)(F)F)CC1,.,.,.,/,75,.
CN1CCC[C@H]1CCNc1ccc2c(=O)c3ccccc3n(C)c2c1,.,.,/,.,50,.
CCSc1ccc2c(c1)N(CCCN1CCN(C)CC1)c1ccccc1S2,64.9,.,.,.,63.2,.
CSc1ncc(C(=O)O)c(C)n1,.,.,.,.,.,/
CCCCN(CC)CCNC(=S)Nc1ccc2nc(N3CCN(C)CC3)cc(C)c2c1,.,.,.,.,59.6,.
CN(C)CCCNc1oc(/C=C/c2cccs2)nc1S(=O)(=O)c1ccccc1,.,.,.,.,51.8,.
CN(Cc1nc2ccc(F)cc2[nH]1)Cc1c(C(=O)N(C)C)nc2ccc(Cl)cn12,.,.,.,.,.,/
CC(=O)Nc1cc(-c2cccc(C(=O)NCCN(C)C)c2)cn2c(-c3ccc(C(C)=O)cc3)cnc12,.,.,.,.,71,.

# Screens (PubChem)
